Results taken from PubChem BioAssay (EPA / NIEHS).
Active and inactive are the calls of the source. The calls were made as follows: active = hit-call score of the fitted dose curve at least 0.9, where 1 is the maximum; inactive = score below 0.9.

What was measured:
Settings in all cases: mRNA level, 48 h; actives raise or lower the signal
[1] = read-out: Peroxisomal acyl-coenzyme A oxidase 1 (ACOX1) gene, ACOX1 (gene 51); experiment: LTEA_HepaRG_ACOX1: Life Technologies and Expression Analysis (LTEA) Assay for Peroxisomal acyl-coenzyme A oxidase 1 (ACOX1) gene using HepaRG (AID 2283467)
Procedure, shortened: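 Differentiated human HepaRG cells were exposed in duplicate for 48 h in serum-free induction medium to eight half-log concentrations up to 100 uM in 0.5% DMSO. ACOX1 mRNA was then quantified by TaqMan qRT-PCR, normalized to ACTB, GAPDH and POLR2A.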

[2] = read-out: Bcl-2 (BAD) gene, BAD (gene 572); experiment: LTEA_HepaRG_BAD: Life Technologies and Expression Analysis (LTEA) Assay for Bcl-2 (BAD) gene using HepaRG (AID 2283469)
Procedure, shortened: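 Differentiated human HepaRG cells in serum-free induction medium were exposed in duplicate for 48 h to eight concentrations (top 100 uM, half-log steps, 0.5% DMSO). BAD mRNA was quantified by qRT-PCR normalised to ACTB, GAPDH and POLR2A, with bidirectional fitting versus DMSO.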

[3] = read-out: Bcl-2 (BAX) gene, BAX (gene 581); experiment: LTEA_HepaRG_BAX: Life Technologies and Expression Analysis (LTEA) Assay for Bcl-2 (BAX) gene using HepaRG (AID 2283470)
Procedure, shortened: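 Concentration-response endpoint fitted in both directions relative to 0.5% DMSO vehicle. Human HepaRG cultures receive test chemicals for 48 h at up to 100 uM; BAX mRNA is quantified by qRT-PCR against housekeeping genes.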

[4] = read-out: adenosine kinase (ADK) gene, ADK (gene 132); experiment: LTEA_HepaRG_ADK: Life Technologies and Expression Analysis (LTEA) Assay for adenosine kinase (ADK) gene using HepaRG (AID 2283471)
Procedure, shortened: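 Differentiated HepaRG cells dosed 48 h in serum-free induction medium, 0.5% DMSO vehicle, eight half-log concentrations from 100 uM, in duplicate. ADK mRNA by TaqMan qRT-PCR normalised to ACTB, GAPDH, POLR2A; bidirectional fit versus DMSO.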

[5] = read-out: Alpha-fetoprotein (AFP) gene, AFP (gene 174); experiment: LTEA_HepaRG_AFP: Life Technologies and Expression Analysis (LTEA) Assay for Alpha-fetoprotein (AFP) gene using HepaRG (AID 2283472)
Procedure, shortened: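 After a 48 h plating period, cells are moved to serum-free induction medium and dosed in duplicate (100 uM maximum, half-log dilutions, 0.5% DMSO) for another 48 h. Total RNA goes to TaqMan qRT-PCR; AFP signal is housekeeping-normalized.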

[6] = read-out: BCL2L11 (gene 10018); experiment: LTEA_HepaRG_BCL2L11: Life Technologies and Expression Analysis (LTEA) Assay for Bcl-2 (BCL2L11) gene using HepaRG (AID 2283473)
Procedure, shortened: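 Cells were plated, cultured 48 h, switched to serum-free induction medium, then dosed in duplicate for 48 h at eight half-log concentrations up to 100 uM. Lysates underwent RNA isolation and TaqMan qRT-PCR; gain or loss versus DMSO was fitted.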

[7] = read-out: Apolipoprotein A-V (APOA5) gene, APOA5 (gene 116519); experiment: LTEA_HepaRG_APOA5: Life Technologies and Expression Analysis (LTEA) Assay for Apolipoprotein A-V (APOA5) gene using HepaRG (AID 2283474)
Procedure, shortened: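 Human liver HepaRG cells are treated 48 h with test chemicals (100 uM top, half-log dilutions, 0.5% DMSO). APOA5 mRNA induction or loss is measured by qRT-PCR relative to vehicle.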

[8] = read-out: Apoptosis regulator Bcl-2 (Homo sapiens) (UniProt P10415); experiment: LTEA_HepaRG_BCL2: Life Technologies and Expression Analysis (LTEA) Assay for Bcl-2 gene using HepaRG (AID 2283475)
Procedure, shortened: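 Expression change of BCL2 mRNA in HepaRG after 48 h dosing, quantified by TaqMan qRT-PCR against three endogenous controls. Concentration-response used eight points up to 100 uM, vehicle 0.5% DMSO.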

[9] = read-out: Bcl-2 (BID) gene, BID (gene 637); experiment: LTEA_HepaRG_BID: Life Technologies and Expression Analysis (LTEA) Assay for Bcl-2 (BID) gene using HepaRG (AID 2283476)
Procedure, shortened: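 Gain or loss of BID expression is fitted relative to 0.5% DMSO vehicle. Human HepaRG liver cells received a 48 h chemical exposure over an eight-point concentration range.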

[10] = read-out: Caspase-3 (Homo sapiens) (UniProt P42574); experiment: LTEA_HepaRG_CASP3: Life Technologies and Expression Analysis (LTEA) Assay for cysteine-aspartic acid protease (CASP3) using HepaRG (AID 2283477)
Procedure, shortened: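 In HepaRG liver cells dosed for 48 h at up to 100 uM (eight-point, duplicate), CASP3 expression changes are scored by qRT-PCR. Activity is fitted in both directions with 0.5% DMSO as baseline.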

[11] = read-out: Cytochrome P450 (CYP24A1), CYP24A1 (gene 1591); experiment: LTEA_HepaRG_CYP24A1: Life Technologies and Expression Analysis (LTEA) Assay for Cytochrome P450 (CYP24A1) using HepaRG (AID 2283478)
Procedure, shortened: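 Human liver HepaRG cultures receive each chemical for 48 h across an eight-point half-log series topping at 100 uM in 0.5% DMSO. Induction or suppression of CYP24A1 mRNA is scored relative to vehicle after housekeeping-gene normalization.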

[12] = read-out: Cytochrome P450 (CYP1A2), CYP1A2 (gene 1544); experiment: LTEA_HepaRG_CYP1A2: Life Technologies and Expression Analysis (LTEA) Assay for Cytochrome P450 (CYP1A2) using HepaRG (AID 2283479)
Procedure, shortened: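 Assesses CYP1A2 mRNA in human HepaRG liver cells after 48 h chemical exposure at up to 100 uM. Values come from qRT-PCR with bidirectional curve fitting relative to DMSO.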

[13] = read-out: cysteine-aspartic acid protease (CASP8), CASP8 (gene 841); experiment: LTEA_HepaRG_CASP8: Life Technologies and Expression Analysis (LTEA) Assay for cysteine-aspartic acid protease (CASP8) using HepaRG (AID 2283480)
Procedure, shortened: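 Differentiated human HepaRG cells, plated 48 h then switched to serum-free induction medium, were exposed in duplicate for 48 h to 8 half-log concentrations up to 100 uM in 0.5% DMSO. CASP8 mRNA was quantified by qRT-PCR, normalized to ACTB/GAPDH/POLR2A.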

[14] = read-out: Cytochrome P450 (CYP2B6), CYP2B6 (gene 1555); experiment: LTEA_HepaRG_CYP2B6: Life Technologies and Expression Analysis (LTEA) Assay for Cytochrome P450 (CYP2B6) using HepaRG (AID 2283481)
Procedure, shortened: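 Using 48 h treatment of HepaRG cells in serum-free induction medium, concentrations spanned half-log steps from 100 uM in 0.5% DMSO vehicle. CYP2B6 mRNA induction or loss is scored by qRT-PCR against DMSO.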

[15] = read-out: Cytochrome P450 2C19 (Homo sapiens) (UniProt P33261); experiment: LTEA_HepaRG_CYP2C19: Life Technologies and Expression Analysis (LTEA) Assay for CYP2C19 using HepaRG (AID 2283482)
Procedure, shortened: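 Human HepaRG liver cells received test chemicals for 48 h (highest 100 uM, half-log dilutions in 0.5% DMSO). CYP2C19 mRNA induction or loss is read by multiplexed qRT-PCR and fitted in both directions versus vehicle.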

[16] = read-out: CYP2C8 (gene 1558); experiment: LTEA_HepaRG_CYP2C8: Life Technologies and Expression Analysis (LTEA) Assay for CYP2C8 using HepaRG (AID 2283483)
Procedure, shortened: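 Differentiated human HepaRG cells were exposed for 48 h in serum-free induction medium to eight half-log concentrations up to 100 uM in 0.5% DMSO, in duplicate. CYP2C8 mRNA was measured by TaqMan qRT-PCR, normalized to ACTB, GAPDH and POLR2A, and fitted bidirectionally against DMSO.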

[17] = read-out: CYP2C9 (gene 1559); experiment: LTEA_HepaRG_CYP2C9: Life Technologies and Expression Analysis (LTEA) Assay for CYP2C9 using HepaRG (AID 2283484)
Procedure, shortened: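 Differentiated human HepaRG cells were exposed 48 h in serum-free induction medium to eight half-log concentrations up to 100 uM in 0.5% DMSO. CYP2C9 mRNA was measured by qRT-PCR, normalized to ACTB, GAPDH and POLR2A, and fitted bidirectionally against DMSO.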

[18] = read-out: CYP2E1 (gene 1571); experiment: LTEA_HepaRG_CYP2E1: Life Technologies and Expression Analysis (LTEA) Assay for CYP2E1 using HepaRG (AID 2283485)
Procedure, shortened: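 Differentiated HepaRG cells were treated in duplicate for 48 h with chemicals in 0.5% DMSO, from 100 uM downward in half-log dilutions. RNA was then analysed by qRT-PCR for CYP2E1 induction or loss.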

[19] = read-out: CYP4A11 (gene 1579); experiment: LTEA_HepaRG_CYP4A11: Life Technologies and Expression Analysis (LTEA) Assay for CYP4A11 using HepaRG (AID 2283486)
Procedure, shortened: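 Readout is CYP4A11 mRNA induction or suppression (qRT-PCR, ACTB/GAPDH/POLR2A normalization) in human HepaRG cells after 48 h chemical treatment, concentrations to 100 uM in 0.5% DMSO, fitted bidirectionally against vehicle.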

[20] = read-out: Alkaline Phosphatase, Placental (ALPP) gene, ALPP (gene 250); experiment: LTEA_HepaRG_ALPP: Life Technologies and Expression Analysis (LTEA) Assay for Alkaline Phosphatase, Placental (ALPP) gene using HepaRG (AID 2283468)
Procedure, shortened: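 Expression of ALPP was quantified by qRT-PCR against three housekeeping genes in human HepaRG cultures treated for 48 h with an eight-point concentration series up to 100 uM. Activity in either direction was fitted relative to 0.5% DMSO.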

Chain of Apoptosis regulator Bcl-2 (Homo sapiens) (P10415 whole entry, looked up): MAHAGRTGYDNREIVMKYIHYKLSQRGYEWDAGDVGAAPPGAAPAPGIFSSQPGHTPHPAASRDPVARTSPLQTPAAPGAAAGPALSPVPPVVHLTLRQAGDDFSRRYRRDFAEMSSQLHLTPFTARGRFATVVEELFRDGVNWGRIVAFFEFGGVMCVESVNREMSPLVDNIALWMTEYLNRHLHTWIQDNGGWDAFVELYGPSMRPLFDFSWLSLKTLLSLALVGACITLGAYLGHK
Chain of Caspase-3 (Homo sapiens) (P42574 whole entry, looked up): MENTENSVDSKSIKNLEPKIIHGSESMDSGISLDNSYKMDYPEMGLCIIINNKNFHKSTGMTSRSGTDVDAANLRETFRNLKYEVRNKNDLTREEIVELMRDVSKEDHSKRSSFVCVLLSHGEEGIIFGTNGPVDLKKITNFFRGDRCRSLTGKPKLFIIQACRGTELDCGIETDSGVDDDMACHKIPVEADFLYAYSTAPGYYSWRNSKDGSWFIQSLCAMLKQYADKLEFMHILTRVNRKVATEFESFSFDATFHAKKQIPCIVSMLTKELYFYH
Chain of Cytochrome P450 2C19 (Homo sapiens) (P33261 whole entry, looked up): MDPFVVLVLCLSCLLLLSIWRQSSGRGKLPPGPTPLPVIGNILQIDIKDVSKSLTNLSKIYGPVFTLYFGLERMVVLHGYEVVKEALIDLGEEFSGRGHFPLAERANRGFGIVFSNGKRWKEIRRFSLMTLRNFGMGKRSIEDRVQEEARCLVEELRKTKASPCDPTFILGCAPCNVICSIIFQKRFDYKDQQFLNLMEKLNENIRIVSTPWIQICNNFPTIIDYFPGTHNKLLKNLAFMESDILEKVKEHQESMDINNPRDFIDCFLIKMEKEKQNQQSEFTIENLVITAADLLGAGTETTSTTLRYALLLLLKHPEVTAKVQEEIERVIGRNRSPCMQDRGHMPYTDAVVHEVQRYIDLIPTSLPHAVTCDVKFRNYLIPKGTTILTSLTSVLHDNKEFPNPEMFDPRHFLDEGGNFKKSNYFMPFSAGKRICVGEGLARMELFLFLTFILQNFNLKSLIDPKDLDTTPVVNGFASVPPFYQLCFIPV

## CCOCCOC(C)=O
[1]
  outcome: inactive
[2]
  outcome: inactive
[3]
  outcome: inactive
[4]
  outcome: inactive
[5]
  outcome: inactive
[6]
  outcome: inactive
[7]
  outcome: inactive
[8]
  outcome: inactive
[9]
  outcome: inactive
[10]
  outcome: inactive
[11]
  outcome: inactive
[12]
  outcome: inactive
[13]
  outcome: inactive
[14]
  AC50: 20.3 µM (active)
[15]
  outcome: inactive
[16]
  outcome: inactive
[17]
  outcome: inactive
[18]
  outcome: inactive
[19]
  outcome: inactive

## O=C(NC(=O)c1c(F)cccc1F)Nc1cc(Cl)c(OC(F)(F)C(F)F)c(Cl)c1
[1]
  outcome: inactive
[2]
  outcome: inactive
[3]
  outcome: inactive
[4]
  outcome: inactive
[5]
  outcome: inactive
[6]
  outcome: inactive
[7]
  outcome: inactive
[8]
  outcome: inactive
[9]
  outcome: inactive
[10]
  outcome: inactive
[11]
  outcome: inactive
[12]
  AC50: 3.63 µM (active)
[13]
  outcome: inactive
[14]
  outcome: inactive
[15]
  outcome: inactive
[16]
  outcome: inactive
[17]
  outcome: inactive
[18]
  AC50: 11.6 µM (active)
[19]
  outcome: inactive

## CCCCCCCCOC(=O)c1ccccc1C(=O)OCCCCCCCC
[1]
  outcome: inactive
[20]
  outcome: inactive
[2]
  outcome: inactive
[3]
  outcome: inactive
[4]
  outcome: inactive
[5]
  outcome: inactive
[6]
  outcome: inactive
[7]
  outcome: inactive
[8]
  outcome: inactive
[9]
  outcome: inactive
[10]
  outcome: inactive
[11]
  outcome: inactive
[12]
  outcome: inactive
[14]
  AC50: 16.3 µM (active)
[15]
  outcome: inactive
[16]
  outcome: inactive
[17]
  outcome: inactive
[18]
  outcome: inactive
[19]
  outcome: inactive

## CO/C=C(/C(=O)OC)c1ccccc1COc1cccc(C(F)(F)F)n1
[1]
  AC50: 5.3 µM (active)
[20]
  AC50: 5.39 µM (active)
[2]
  outcome: inactive
[3]
  AC50: 9.44 µM (active)
[4]
  outcome: inactive
[5]
  AC50: 4.93 µM (active)
[6]
  AC50: 6.53 µM (active)
[7]
  AC50: 9.59 µM (active)
[8]
  AC50: 9.33 µM (active)
[9]
  outcome: inactive
[10]
  outcome: inactive
[11]
  outcome: inactive
[12]
  AC50: 7.53 µM (active)
[14]
  AC50: 7.13 µM (active)
[15]
  AC50: 8.79 µM (active)
[16]
  AC50: 8.74 µM (active)
[17]
  AC50: 8.81 µM (active)
[18]
  AC50: 3.61 µM (active)
[19]
  AC50: 3.9 µM (active)

## Cc1cc(O)ccc1Cl
[1]
  outcome: inactive
[20]
  outcome: inactive
[2]
  outcome: inactive
[3]
  outcome: inactive
[4]
  outcome: inactive
[5]
  outcome: inactive
[6]
  outcome: inactive
[7]
  outcome: inactive
[8]
  outcome: inactive
[9]
  outcome: inactive
[10]
  outcome: inactive
[11]
  outcome: inactive
[12]
  outcome: inactive
[14]
  outcome: inactive
[15]
  outcome: inactive
[16]
  outcome: inactive
[17]
  outcome: inactive
[18]
  outcome: inactive
[19]
  outcome: inactive

## O=C(NC(=O)c1cc(F)c(F)cc1Cl)Nc1cc(F)ccc1N1CCC(C(=O)O)CC1
[1]
  outcome: inactive
[20]
  outcome: inactive
[2]
  outcome: inactive
[3]
  outcome: inactive
[4]
  outcome: inactive
[5]
  outcome: inactive
[6]
  outcome: inactive
[7]
  outcome: inactive
[8]
  outcome: inactive
[9]
  outcome: inactive
[10]
  outcome: inactive
[11]
  outcome: inactive
[12]
  outcome: inactive
[13]
  outcome: inactive
[14]
  outcome: inactive
[15]
  outcome: inactive
[16]
  outcome: inactive
[17]
  outcome: inactive
[18]
  AC50: 10.3 µM (active)
[19]
  AC50: 6.34 µM (active)
